DT40 TDP1 CPT = qHTS for Inhibitors of human tyrosyl-DNA phosphodiesterase 1 (TDP1): qHTS in cells in presence of CPT; chicken DT40 Tdp1-/-;hTDP1 cells + 20 nM CPT, ATP luminescence, 48 h; Potency, µM (highest dose often 46.2 µM), inactives show at the top dose activity change, negative = growth inhibition, most hits filed as inhibitors; 12% of 420,000 active; further: potency means the concentration at half of the fitted maximal effect; nearly all actives have a fitted effect of over 55% in size
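Chicken DT40 Tdp1-/- cells stably complemented with human TDP1 were seeded at 400 cells/well in medium containing 20 nM camptothecin, exposed to pin-transferred compounds, and grown at 37 °C for at least 48 hr. Viability was read as ATP luminescence.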
IL1B secr inh = qHTS for Inhibitors of Inflammasome Signaling: IL-1-beta AlphaLISA Primary Screen; THP-1 LPS/ATP IL-1B secretion, AlphaLISA, 16 h; hits give low values; activity change, % at 57.5 µM; 4.7% of 360,000 active; AID 743279, 2014; in the data active means activity change below about -50%; inconclusive means mostly about -30% to -49%
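THP-1 cells pretreated 1 hr with compounds (up to 57.5 uM final), then stimulated with LPS (250 ng/mL final) plus ATP (1.25 mM final); secreted IL-1B measured by AlphaLISA after 16 hr, decreased signal indicating inhibition.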
TDP1 cell noCPT = qHTS for Inhibitors of human tyrosyl-DNA phosphodiesterase 1 (TDP1): qHTS in cells in absence of CPT; Potency, µM (highest dose often 46.2 µM), for the others: at the highest dose activity change, negative = growth inhibition, hits mostly inhibitors; AID 686978, 2013; 15% of 420,000 active; DT40 Tdp1-/- hTDP1 cells, no CPT, ATP luminescence, 48 h; further: potency means the concentration at half of the fitted maximal effect; nearly all actives have a fitted effect of over 55% in size
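Seeded 400 DT40-hTDP1 cells/well (vehicle DMSO, no 20 nM CPT); pinned compounds; ≥48 hr at 37 °C; CellTiter-Glo luminescence as viability measure.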
HT1080 IDH1KD tx = qHTS for induction of synthetic lethality in tumor cells producing 2HG: qHTS for the HT-1080-IDH1KD cell line; HT-1080 IDH1 knockdown viability, ATP luminescence, 48 h; 2% of 360,000 active; Potency, µM (titrated, usually from 46.1 µM), for inactives: at the highest dose activity, negative = toxicity, actives largely listed as cytotoxic;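 further: potency means the concentration at half of the fitted maximal effect; 0% = DMSO wells and -100% = cell-free medium wells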
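Assay cells: HT-1080 with IDH1 knockdown, 750 per well, RPMI/5% FBS. Exposure: 48 h at 37 °C following 2 h pre-incubation. Read: CellTiter-Glo luminescence; fitted concentration-response, curve class assigned.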
ELG1 DNA repair = qHTS screen for small molecules that inhibit ELG1-dependent DNA repair in human embryonic kidney (HEK293T) cells expressing luciferase-tagged ELG1 | Potency, µM (top dose mostly 46.1 µM), without a hit: at the highest dose activity change, negative = inhibition, actives largely listed as inhibitors | HEK293T ELG1-luciferase reporter, luminescence, 16 h; DNA damage induced by 5-fluorouridine | AID 504467, 2011 | 2.3% of 330,000 active; further: potency means the concentration at half of the fitted maximal effect; nearly all actives have a fitted effect of over 55% in size
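Quantitative HTS, concentration-response format. 2,000 cells/well co-treated with 5-fluorouridine and compound, 16 hr in 5% CO2 at 37 °C; ONE-Glo luminescence read after 30 min.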
HT1080-NT tox = qHTS for induction of synthetic lethality in tumor cells producing 2HG: qHTS for the HT-1080-NT fibrosarcoma cell line. Potency, µM (top dose mostly 46.1 µM), for inactives: at the highest dose activity, negative = less viability, actives largely listed as cytotoxic. HT-1080-NT fibrosarcoma viability, CellTiter-Glo ATP luminescence, 48 h. 1.6% of 360,000 active;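 further: NT is the 2HG producing partner of a matched IDH1 knockdown line; potency means the concentration at half of the fitted maximal effect; 0% = DMSO-treated cells and -100% = media-only wells without cells; nearly all actives have a fitted effect of over 55% in size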
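Compounds were tested in concentration-response format on HT-1080-NT cells for 48 hours at 37 degrees C. Cell viability came from CellTiter-Glo luminescence; curves were classified by r2, response magnitude and activity.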
The depositor's hits bear a star. In the library only some 19% were active in any assay of this set; here they are far more common. Unless noted, the call rests on the fitted dose curve; in most records, active means well fitted curve in the direction sought with a large enough effect; inconclusive means small, poorly fitted or top-dose-only effect, or another doubt; inactive means no such curve, though single readings can be large; an effect the other way counts as inactive or inconclusive. Unless noted, on the % scale 0 is the no-effect control and ±100 the full control effect.

Results for COC(=O)C1CCN(C(=O)COC(=O)c2cccc(NS(=O)(=O)c3ccccc3)c2)CC1 ?
DT40 TDP1 CPT: 4%; IL1B secr inh: 4; TDP1 cell noCPT: -22%; HT1080 IDH1KD tx: 0%; ELG1 DNA repair: 6%; HT1080-NT tox: 1%

What do the screens show for `COc1ccc2oc(C(=O)N3CCN(C/C=C/c4ccccc4)CC3)c(C)c2c1`?
DT40 TDP1 CPT: -16%; IL1B secr inh: 8; TDP1 cell noCPT: -30%; HT1080 IDH1KD tx: -12%; ELG1 DNA repair: inconclusive; HT1080-NT tox: -1%

Results for O=C(NC1CCCCC1)c1ccc(CSc2nc3cccnc3n2Cc2ccccc2F)cc1 ?
DT40 TDP1 CPT: inconclusive; TDP1 cell noCPT: 21µM*

How did S=c1[nH]nc(COc2ccccc2)n1/N=C/c1ccc(Cl)c(Cl)c1 do in these assays?
DT40 TDP1 CPT: -17%; IL1B secr inh: 24; TDP1 cell noCPT: -10%; HT1080 IDH1KD tx: 17%; ELG1 DNA repair: -1%; HT1080-NT tox: 10%

How did Cc1ccc(C(=O)OC(C(=O)O)C(OC(=O)c2ccc(C)cc2)C(=O)O)cc1 (centres undefined) do in these assays?
DT40 TDP1 CPT: -9%; IL1B secr inh: 0; TDP1 cell noCPT: 12%; HT1080 IDH1KD tx: -1%; ELG1 DNA repair: 14%; HT1080-NT tox: -2%

What do the screens show for `CCOc1cc(/C=C2/C(=N)N3C(=NC2=O)SN=C3S(C)(=O)=O)ccc1OS(=O)(=O)c1ccccc1`?
DT40 TDP1 CPT: inconclusive; IL1B secr inh: -5; TDP1 cell noCPT: 21µM*; HT1080 IDH1KD tx: -2%; ELG1 DNA repair: inconclusive; HT1080-NT tox: 0%

How did CCOc1cc(N2CCOCC2)c(OCC)cc1NS(=O)(=O)c1ccc(Cl)s1 do in these assays?
DT40 TDP1 CPT: 4.6µM*; IL1B secr inh: 37; TDP1 cell noCPT: 2.9µM*; HT1080 IDH1KD tx: 4.1µM*; ELG1 DNA repair: 19%; HT1080-NT tox: inconclusive

Results for COc1cc(C(=O)NCc2ccc3c(c2)OCO3)c([N+](=O)[O-])cc1OC ?
DT40 TDP1 CPT: -5%; IL1B secr inh: 8; TDP1 cell noCPT: -14%; HT1080 IDH1KD tx: 5%; ELG1 DNA repair: 2%; HT1080-NT tox: 8%

How did COc1cc(OC)c(NC(=O)CSc2cc(=O)n(C)c3ccc(Cl)cc23)cc1Cl do in these assays?
DT40 TDP1 CPT: -20%; TDP1 cell noCPT: inconclusive

Results for CCN(C)C1CN(Cc2cn(CCCOC)nn2)S(=O)(=O)C1 (centres undefined) ?
DT40 TDP1 CPT: 0%; IL1B secr inh: 10; TDP1 cell noCPT: -9%; HT1080 IDH1KD tx: 13%; HT1080-NT tox: 3%

Results for COC(=O)c1[nH]c2c(c1C)C(=O)CC(c1ccccc1)C2 (centres undefined) ?
DT40 TDP1 CPT: 1.3µM*; IL1B secr inh: 45; TDP1 cell noCPT: 1.3µM*; HT1080 IDH1KD tx: inconclusive; ELG1 DNA repair: 5%; HT1080-NT tox: 0.45µM*

How did COc1cccc(-c2noc(C3CCCN(C(=O)CC(C)(C)C)C3)n2)c1 (centres undefined) do in these assays?
DT40 TDP1 CPT: 16µM*; IL1B secr inh: 17; TDP1 cell noCPT: inconclusive; HT1080 IDH1KD tx: -1%; ELG1 DNA repair: -11%; HT1080-NT tox: -3%

Results for CSc1nc(COC(=O)NC(C)C)c(COC(=O)NC(C)C)n1Cc1ccccc1 ?
DT40 TDP1 CPT: 9.2µM*; IL1B secr inh: 10; TDP1 cell noCPT: 13µM*; HT1080 IDH1KD tx: 5%; HT1080-NT tox: 18%

Assay outcomes (PubChem BioAssay)
